# Nrf2 inh – blocks Nrf2 signaling. A549 ARE-Fluc reporter, luciferase luminescence, 18-24 h. Potency, µM (series often up to 46 µM), for inactives: at the highest dose activity change, negative = inhibition, usual class: inhibitors. 360,000 compounds, 2.1% hits. AID 504444; further: on the % scale 0 is the no-effect control and ±100 the full control effect; nearly all actives have a fitted effect of over 60% in size
#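 A549 ARE_Fluc cells, 5000/well, 5% FBS OPTI-MEM; compounds in dose-response, 18-24 h at 37 °C/5% CO2; CellTiter-Fluor viability read (Ex 405/Em 525), then BugLite luciferase luminescence = Nrf2 activity.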
# ELG1 repair inh – ELG1-dependent DNA repair inhibition; Potency, µM (series often up to 46.1 µM), without a hit: top-dose activity change, negative = inhibition, actives largely listed as inhibitors; 330,000 compounds, 2.3% hits; HEK293T ELG1-luciferase reporter, luminescence, 16 h; DNA damage induced by 5-fluorouridine; AID 504467; further: on the % scale 0 is the no-effect control and ±100 the full control effect; nearly all actives have a fitted effect of over 55% in size
#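 Overnight (16 hr) co-exposure of 2,000 cells/well to 5-fluorouridine and compound at 37 °C preceded detection. Luciferase was quantified via ONE-Glo luminescence; loss of signal denotes inhibition.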
# A549 tox – A549 cytotoxicity, counter-screen for Nrf2 inhibitors; A549 ARE-Fluc cells, CellTiter-Fluor viability, 18-24 h; Potency, µM (titrated, usually from 46 µM), for the others: at the top dose activity change, negative = cytotoxicity, actives largely listed as inhibitors; 390,000 compounds, 0.16% hits; further: on the % scale 0 is the no-effect control and ±100 the full control effect
#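 Cytotoxicity counterscreen: CellTiter-Fluor fluorescence was measured in A549 ARE_Fluc cells after 18-24 h of compound exposure in a concentration series. The subsequent BugLite luminescent read reports ARE-luciferase activity.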
# Nrf2 activator – Nrf2 pathway activation | AREc32 ARE-luciferase reporter (MCF7-derived line), luminescence, 24 h | Potency, µM (highest dose often 46.1 µM), for inactives: at the top dose activation, hits mostly activators | 410,000 compounds, 0.31% hits | AID 624171; further: % of control where 0% means no effect; nearly all actives have a fitted effect of over 65% in size
#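 Luciferase luminescence (Steady-Glo, 30 min at room temperature) served as the read-out of ARE activation in AREc32 cells treated with compounds for 24 hr at 37 deg C.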
# * marks the source's active call; other numbers are inactive results; u = inconclusive; x = no result given; [ ] = dose if it differs, or a comment. Shown are actives, neighbours in structure and some others; about 3.7% of the full set was active somewhere. The call rests on the fitted dose curve; in most records, active means well fitted curve in the direction sought with a large enough effect; inconclusive means small, poorly fitted or top-dose-only effect, or another doubt; inactive means no such curve, though single readings can be large; an effect the other way counts as inactive or inconclusive. Potency means the concentration at half of the fitted maximal effect.
SMILES,Nrf2 inh,ELG1 repair inh,A549 tox,Nrf2 activator
C=CCC[C@@H](Cc1ccc(F)cc1)C(=O)OC[C@@H](NC(=O)[C@H](CC=C)CC(=O)N(CCO)Cc1ccccc1)c1ccccc1,u,u,u,0%
COc1ccc(-c2cc(C(F)(F)F)n3ncc(C(=O)NCC4CCCO4)c3n2)cc1 (stereo not given),-2%,u,3%,0%
CC(C)(C)OC(=O)CNC(=O)c1[nH]cnc1C(=O)NCCCCCNC(=O)OC(C)(C)C,26µM*,u,-14%,-1%
O=C(c1ccccc1)c1ccc2nc(-c3ccc(NC(=O)c4ccccc4Br)cc3)[nH]c2c1,u,u,-7%,0%
COc1ccc(OC)c(-n2c3c(cc(-c4nc(-c5ccc(Cl)cc5)cs4)c2=O)C(=O)CC(C)(C)C3)c1,8%,x,-2%,0%
COc1ccccc1CCNC(=O)CCSc1nc(-c2ccco2)cc(C(F)(F)F)n1,18µM*,u,-19%,-1%
O=C(Nc1ccccc1N1CCCC1)c1cccnc1,10%,1%,x,0%
Cc1ccc(S(=O)(=O)N2CCN(c3ccc(C(=O)N4CCOCC4)cc3[N+](=O)[O-])CC2)cc1,u,18µM*,-5%,-1%
Cc1ccc(/C=C/S(=O)(=O)NCC(=O)OCC(=O)Nc2c(F)cccc2F)cc1,-6%,2%,-5%,16%
Cn1c(NCc2cccnc2)nc2cc(-c3ccc(C(=O)N4CCOCC4)cc3)sc2c1=O,x,x,x,3%
CCCCC(=O)OC1=C(C(=O)c2ccccc2)N(CC)S(=O)(=O)c2ccccc21,u,x,u,0%
Cc1cc(C)n(-c2ccc(C(=O)Nc3cc(S(=O)(=O)N(C)C)ccc3Cl)cc2)n1,18µM*,u,1%,-1%
CCCc1ccc(-c2cc(C(=O)N/N=C/c3ccc([N+](=O)[O-])o3)c3ccccc3n2)cc1,10µM*,u,-21%,17%
Fc1ccc(CSc2ccc3nnc(-c4cccnc4)n3n2)cc1,9.2µM*,22%,-1%,0%
CC(C)Cc1ccc(C(C)C(=O)Nc2ccccc2O)cc1 (stereo not given),-19%,5.8µM*,1%,4%
O=C(NCCc1ccc(Cl)cc1)c1ccc(CS(=O)Cc2ccc(Cl)cc2)o1 (stereo not given),26µM*,u,u,2%
COc1ccc(-c2sc(NC(=O)c3ccc(C)cc3)nc2-c2ccc([N+](=O)[O-])cc2)cc1,4%,-10%,-3%,-1%
CCOc1ccccc1NC(=O)C(Cc1ccccc1)NS(=O)(=O)c1ccc(Br)s1 (stereo not given),18µM*,x,-10%,0%
COC(=O)c1sc2ccccc2c1-n1cccc1C(=O)C(=O)Nc1ccc(OC)cc1,x,13µM*,u,3%
COc1cccc(-c2cc(C(=O)NCc3ccco3)no2)c1,x,u,-5%,1%
Cc1cccc(N2CCN(S(=O)(=O)c3c(C)nc4scc(C)n4c3=O)CC2)c1C,u,26µM*,2%,0%
Cn1c(=O)c2c(ncn2Cc2cc(-c3ccccc3)no2)n(C)c1=O,x,18µM*,-1%,5%
NS(=O)(=O)c1ccc(CCNC(=O)c2ccc(C#CC3(O)CCCCC3)cc2)cc1,3%,6.5µM*,-6%,-2%
CC(=O)c1c(C)[nH]c(C(=O)OCc2cccc(Cl)c2)c1C,u,-16%,-1%,8%
COc1ccc(-c2csc(Nc3ccc(S(N)(=O)=O)cc3)n2)cc1,u,16µM*,-8%,-1%
SMILES,Nrf2 inh,ELG1 repair inh,A549 tox,Nrf2 activator
O=C(c1cccc(S(=O)(=O)N2CCN(c3ccccc3)CC2)c1)N1CCCC(C(F)(F)F)C1 (stereo not given),13µM*,u,-19%,-1%
COc1cccc(OCCSc2nc3ccccc3n2CC(=O)N2CCCCC2)c1,18µM*,x,-15%,1%
CCN1CCN(c2ncc(C(=O)Nc3ccccc3C(=O)OC)c3ccccc23)CC1,4%,-5%,18µM*,0%
CCN(CC)c1ccc(NC(=O)CCCN2C(=O)C(c3ccccc3)Oc3cccnc32)c(C)c1 (stereo not given),-26%,x,1%,0%
COc1ccc2nc(C(F)(F)Cl)c(C#N)c(N)c2c1,21µM*,15%,-3%,-1%
Cc1ccc(C(=O)OCC(=O)NC2CCCCC2)s1,11%,u,4%,3%
C[C@]12CC[C@@H]3c4ccc(OC(=O)c5ccccc5)cc4CC[C@H]3[C@@H]1CC[C@@H]2O,u,16%,-6%,-1%
COc1ccc(N2CCN(C(=O)CN(C)S(=O)(=O)c3cnc[nH]3)CC2)cc1,6%,10%,1%,0%
O=C1N[C@@H](Cc2ccccc2)COC(=O)[C@H](Cc2ccc(F)cc2)CC/C=C/C[C@H]1CC(=O)N(CCO)Cc1ccccc1,23µM*,u,-26%,-3%
COC(=O)c1ccc2nc(NC(=O)C3CCCCC3)sc2c1,u,u,1%,2%
CCC1(C)Cc2c(sc3nnn(Cc4ccccc4Cl)c(=O)c23)CO1 (stereo not given),15µM*,u,-14%,-1%
COc1cccc2sc3ccc(C#Cc4ccc(N)cc4)cc3c(=O)c12,u,u,u,-1%
CCOc1cc(NC(=S)Nc2ccc(Cl)cc2)c(OCC)cc1NC(C)=O,-17%,7.3µM*,-1%,3%
C=CCn1c(SCC(=O)Nc2ccc(NC(=O)c3ccco3)c(OC)c2)nnc1-c1ccncc1,-21%,-8%,1%,0%
CCOC(=O)CC1C(=O)NCCN1C(=S)NC(=O)c1ccc(C)c(Br)c1 (stereo not given),x,x,x,0%
CSc1ccc(CCNC(=O)CCc2nnc3ccc(N4CCOCC4)nn23)cc1,-12%,20%,-18%,-1%
O=C1C=C(N2CCOCC2)c2ccccc2C1=O,21µM*,u,u,-4%
CCOc1ccccc1NC(=O)CSc1nncc2ccccc12,23µM*,13%,-13%,29%
CCc1ccc(NCc2cc3cc4c(cc3n(CC(=O)Nc3cccc(OC)c3)c2=O)OCO4)cc1,-1%,x,1%,6%
COc1ccc(-c2ccc(/C=N/N3C(=O)C4C5C=CC(C6CC56)C4C3=O)o2)c([N+](=O)[O-])c1 (stereo not given),-20%,18µM*,-3%,-1%
O=C(COC(=O)C1C2CC3OC(=O)C1C3C2)Nc1ccccc1 (stereo not given),26%,u,6%,-1%
CCC(=O)NC1(C(F)(F)F)C(=O)Nc2c1c(=O)[nH]c(=O)n2CC(C)C (stereo not given),4%,-5%,1%,0%
COc1ccc(C)cc1NC(=O)CN1CCN(C/C=C/c2ccccc2)CC1,-24%,21µM*,x,5%
CCCCC(=O)Nc1sc2c(c1-c1nc3ccccc3s1)CCN(C(C)=O)C2,x,18µM*,x,x
COc1ccccc1OCC(=O)Nc1ccncc1,-20%,-5%,-2%,4%
CCOc1ccc(CNC(=O)Cn2nc(C)c3nn(-c4ccc(Cl)cc4)c(C)c3c2=O)cc1OC,x,x,-13%,-1%

# High-throughput results (PubChem)
